YB-1 expr inh – inhibitors of YB-1 gene expression, primary screen, cell-based, fluorescence. U2OS, qRT-PCR YB-1 vs CDIP delta delta Cp, 16 h; stronger effect = higher value; zero = DMSO, each unit about twofold. delta delta Cp (YB-1 minus CDIP) (no concentration beside the values). 30,000 compounds, 0.37% hits. AID 434959, 2010;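 active = delta delta Cp rounded down to an integer at or above 3, about 3 SD of DMSO wells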;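 note: higher means less YB-1 transcript or more CDIP transcript relative to DMSO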
U2OS ROS induce – ROS inducers in U2OS cancer cells, primary screen, cell-based, H2DCF-DA fluorescence; U2OS ROS induction; ROS induction (% of piperlongumine), % at 10 µM; 46,000 compounds, 2% hits; AID 624156, 2012; in the data active = ROS induction above about 79%, passing the limit was not always enough
PD-1 reverse act – activators reversing PD-1 mediated T-cell inhibition, primary screen, luminescence, primary human CD4 T cells, PD-L1 beads; CellTiter-Glo 96 h; AID 2316, 2010; activation, % (no concentration beside the values); 29,000 tested, under 10 active; call rule not given here
A number is an active result; – = inactive; · = not tested or not shown. Compounds with a hit are over-represented: about 2.1% of the library has one in this group of screens.

SMILES	YB-1 expr inh	U2OS ROS induce	PD-1 reverse act
C[C@H]1CN([C@@H](C)CO)C(=O)c2cc(NS(C)(=O)=O)ccc2O[C@H]1CN(C)S(=O)(=O)c1ccccc1	–	–	·
COc1ccc(NC(=O)CNC(=O)c2ccc(OC)c(OC)c2)cc1Cl	·	–	–
CC(C)c1nc(N2CCN(C(=S)NC3CCCCC3)CC2)c(C#N)c2c1CCCC2	·	–	·
O=c1c2sc(=S)n(Cc3ccco3)c2nc(SCc2ccccc2)n1-c1ccccc1	·	–	·
CC(C)n1nnc2c(=O)oc3ccccc3c21	·	79	·
O=C(CSc1nnc(-c2ccccc2)c(-c2ccccc2)n1)NCCC1=CCCCC1	·	–	·
C[C@@H]1CN([C@H](C)CO)C(=O)c2cccc(NC(=O)Nc3cccc4ccccc34)c2O[C@H]1CN(C)S(=O)(=O)c1ccccc1	–	–	·
C=C1[C@H](OC(=O)C(C)CC)[C@@H](OC(=O)C(C)C)[C@@H](O)C(C)(C)/C=C\[C@H](C)C(=O)[C@@]2(O)C[C@H](C)[C@H](O)[C@@H]2[C@H]1OC(=O)C(C)CC (stereo partly drawn)	–	–	56
C[C@@H]1CN([C@H](C)CO)C(=O)Cc2cc(NC(=O)Nc3ccc4c(c3)OCO4)ccc2O[C@H]1CN(C)C	11	–	–
CCOC(=O)CSc1ncc(-c2ccccc2)nn1	·	–	–
C[C@@H]1CCCCO[C@@H](CN(C)C(=O)Nc2ccc(F)cc2)[C@@H](C)CN([C@H](C)CO)C(=O)c2cc(NC(=O)CCC(F)(F)F)ccc2O1	–	140	–
C[C@H](CO)N1C[C@H](C)[C@H](CN(C)C(=O)Nc2ccc3c(c2)OCO3)Oc2c(NS(=O)(=O)c3ccccc3)cccc2C1=O	–	99.7	·
COc1ccc(NC(=O)CSc2nc3sc(C)c(C)c3c(=O)n2-c2ccccc2)c([N+](=O)[O-])c1	·	–	–
COc1cc(-c2noc(-c3c(-c4ccccc4Cl)noc3C)n2)cc(OC)c1OC	·	117	·
CC(C)c1cc(NC2CCCCC2)n2c(nc3ccccc32)c1C#N	·	164	·
Cc1ccccc1S(=O)(=O)N1CCN(Cc2cccc(OCCO)c2)CC1	–	–	·
C[C@@H]1CN([C@H](C)CO)C(=O)Cc2cc(NS(=O)(=O)c3cn(C)cn3)ccc2O[C@H]1CN(C)Cc1ccc(-c2ccccc2)cc1	–	–	–
C[C@H]1CN([C@@H](C)CO)C(=O)c2cccc(NC(=O)c3ccc(-c4nccs4)cc3)c2O[C@H]1CN(C)Cc1ccc(Oc2ccccc2)cc1	–	–	–
Cc1ccc(S(=O)(=O)N(C)C[C@H]2Oc3ccc(NS(=O)(=O)c4cccs4)cc3CC(=O)N([C@@H](C)CO)C[C@H]2C)cc1	–	–	–
Clc1ccc(-c2cnc3n2CCC3)cc1Cl	–	–	–
O=C(Nc1ccc(F)c(F)c1)c1cc(S(=O)(=O)NCc2ccc(F)cc2)ccc1F	·	–	·
Cc1cc(I)ccc1NC(=O)CN(c1cccc(C(F)(F)F)c1)S(C)(=O)=O	·	–	–
COc1ccc(-c2cnc3c(c2)C(=O)N([C@H](C)CO)C[C@H](C)[C@H](CN(C)Cc2cccc(C(F)(F)F)c2)O3)cc1	–	110	·
C[C@@H]1CN([C@H](C)CO)C(=O)Cc2cc(NC(=O)Nc3ccc4c(c3)OCO4)ccc2O[C@@H]1CN(C)C	–	–	–
COc1ccc(NC(=O)CSc2nc(C)cc(=O)[nH]2)cc1	·	–	–
SMILES	YB-1 expr inh	U2OS ROS induce	PD-1 reverse act
C[C@@H]1CN([C@H](C)CO)C(=O)c2cccc(NC(=O)c3ccc(-c4nccs4)cc3)c2O[C@@H]1CN(C)S(=O)(=O)c1cccs1	–	–	·
CC1=C(CO)C(=O)OC([C@@H](C)C2CC[C@H]3C4C[C@H]5O[C@]56[C@@H](O)C=CC(=O)[C@]6(C)C4CC[C@]23C)C1 (stereo partly drawn)	–	138	–
C/C=C/C=C/C(=O)c1cc(C)c(O)c(C)c1O	–	102	–
C[C@@H]1CN([C@@H](C)CO)C(=O)c2cccc(NC(=O)Nc3ccccc3)c2O[C@@H]1CN(C)S(C)(=O)=O	–	–	–
O=C(CCn1c(=S)[nH]c2ccsc2c1=O)NCCc1ccc(Cl)cc1	·	–	·
CNC(=O)c1ccc(/C=C2/Oc3ccccc3N(Cc3cccc(C)c3)C2=O)cc1	·	–	·
C[C@@H]1CN([C@@H](C)CO)C(=O)c2cccc(NC(=O)Nc3ccccc3)c2O[C@H]1CN(C)S(C)(=O)=O	–	91.5	–
COc1ccc(-c2cc3cc(OC)c(OC)cc3c(Cc3ccccc3)n2)cc1	–	154.7	–
Cc1ccc(-n2c(=O)c(C#N)cc3c(=O)n4ccccc4nc32)cc1	·	–	·
O=C(/C=C/c1ccc(O)cc1)OC[C@H]1O[C@@H](O[C@@H]2OC=C[C@H]3[C@H](O)[C@@H]4O[C@]4(CO)[C@@H]23)[C@H](O)[C@@H](O)[C@@H]1O	–	–	–
C=CCN1C(=O)NC(=O)/C(=C\c2cn(Cc3ccccc3)c3ccccc23)C1=O	·	155	·
Cc1ccc(CC(CC(=O)O)C(=O)Nc2ccccc2I)cc1 (stereo not drawn)	·	–	–
CC1(C)CC(=O)C2=C(C1)N(Cc1ccc(F)cc1)C(=O)C2(NC(=O)c1cccnc1)C(F)(F)F (stereo not drawn)	·	–	–
Cc1ccc(S(=O)(=O)Nc2ccc3c(c2)CC(=O)N([C@H](C)CO)C[C@@H](C)[C@@H](CN(C)S(=O)(=O)c2ccccc2)O3)cc1	–	–	–
Clc1ccc(CSc2ncccn2)cc1	·	93.7	·
CCn1c(SCC(=O)Nc2ccc3c(c2)OCCO3)nnc1-c1ccccc1O	·	–	–
COc1ccc(NC(=O)COc2ccc(C)c(C)c2)cc1NC(=O)c1ccco1	·	–	–
Cc1ccc(-c2cc(C(F)F)n3ncc(C(=O)NCc4cn(C)nc4C)c3n2)cc1	·	135.1	–
N#Cc1ccccc1NC(=O)CN1C(=O)c2ccccc2C1=O	·	–	·
C=CCNC(=O)[C@H]1[C@@H]2C(=O)O[C@@H](c3ccccc3)[C@@H](c3ccccc3)N2[C@@H](c2ccccc2OCCO)[C@]12C(=O)Nc1ccc(C#CCC(C(=O)OC)C(=O)OC)cc12	–	184.9	·
COC(=O)C(CC#Cc1ccc2c(c1)[C@]1(C(=O)N2)[C@H](c2ccc(OCCO)cc2)N2[C@H](c3ccccc3)[C@H](c3ccccc3)OC(=O)[C@H]2[C@@H]1C(=O)N1CCc2cc(OC)c(OC)cc2C1)C(=O)OC	–	132	·

Source: PubChem
